# Laboratory results published in PubChem BioAssay (EPA / NIEHS).
# Results filed as inconclusive are left out. Calls of active or inactive are those of the source. Rule for the calls, unless noted: active = hit-call score of the fitted dose curve at least 0.9, where 1 is the maximum; inactive = score below 0.9.
# Key:
# [1] = read-out: Interleukin-8 (IL8), CXCL8 (gene 3576); experiment: BSK_3C_IL8: BioMAP Diversity Plus: 3C Assay for Interleukin-8 (IL8) Biomarker Activity (AID 2283020); conditions: primary human endothelial cells (HUVEC); actives raise or lower the signal
# Outline: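 IL-8 was measured by ELISA in HUVEC cultures 24 h after chemical dosing, with gain or loss of signal fitted relative to DMSO. Parallel SRB total-protein staining tracked overt cytotoxicity.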
# [2] = read-out: Monokine induced gamma interferon (MIG), CXCL9 (gene 4283); experiment: BSK_3C_MIG: BioMAP Diversity Plus: 3C Assay for Monokine induced gamma interferon (MIG) Biomarker Activity (AID 2283021); conditions: primary human endothelial cells (HUVEC); actives raise or lower the signal;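 for AC50: MIG protein level measured by immunoassay in the treated endothelial cultures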
# Outline: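 ELISA measurement of MIG in human umbilical vein endothelial cells 24 h after treatment. Cytotoxicity tracked by SRB staining in parallel cultures; gain or loss of signal fitted relative to DMSO.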
# [3] = biological target: human Vitamin D Receptor (VDR), VDR (gene 7421) (UniProt P11473); experiment: ATG_VDR_TRANS: Attagene TRANS-FACTORIAL HepG2 Assay for human Vitamin D Receptor (VDR) (AID 2283022; active = hit-call score of the fitted dose curve at least 0.9, where 1 is the maximum)
# Outline: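 Transactivation by an exogenous VDR-Gal4 chimera in transiently transfected HepG2 cells was measured as reporter transcript level 24 hours after chemical treatment. RT-PCR products were analysed by capillary electrophoresis and fitted in the positive direction relative to DMSO.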
# [4] = BSK_3C_SRB: Viability Assessment in the BioMAP Diversity Plus: 3C Assay (AID 2283023); conditions: primary human endothelial cells (HUVEC);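 note: fitted both ways against DMSO so a hit may be signal rise or drop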
# Outline: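 Cytotoxicity readout in parallel HUVEC 3C cultures: after 24 h compound exposure, cells fixed with 10% TCA, stained with 0.1% SRB and read at 560 nm. Gain or loss relative to DMSO fitted.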
# [5] = read-out: Matrix Metallopeptidase 1 (MMP1), MMP1 (gene 4312); experiment: BSK_BE3C_MMP1: BioMAP Diversity Plus: BE3C Assay for Matrix Metallopeptidase 1 (MMP1) Biomarker Activity (AID 2283024); conditions: primary human bronchial epithelial cells; actives raise or lower the signal
# Outline: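 ELISA measurement of MMP-1 after 24 h compound exposure of primary human bronchial epithelial cells. Changes in either direction fitted relative to DMSO; parallel SRB staining checked overt cytotoxicity.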
# [6] = BSK_3C_Vis: BioMAP Diversity Plus: 3C Assay for Morphology Visualization (AID 2283025); conditions: primary human endothelial cells (HUVEC);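 note: fitted both ways so gain or loss versus DMSO counts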;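 for AC50: light microscopy image of cell morphology used as background control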
# Outline: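 Light-microscopy visualization of HUVEC cultures at 24 h post-treatment, with DMSO as baseline for bidirectional fitting.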
# [7] = read-out: Pselectin, SELP (gene 6403); experiment: BSK_4H_Pselectin: BioMAP Diversity Plus: 4H Assay for Pselectin Biomarker Activity (AID 2283026); conditions: primary human endothelial cells (HUVEC); actives raise or lower the signal
# Outline: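 ELISA of surface P-selectin on HUVEC, 24 h after dosing, with parallel SRB staining (0.1% after 10% TCA fixation, 560 nm) for overt cytotoxicity. Activity fitted in both directions relative to DMSO.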
# [8] = BSK_4H_SRB: Viability Assessment in the BioMAP Diversity Plus: 4H Assay (AID 2283027); conditions: primary human endothelial cells (HUVEC);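 note: cells exposed to compound for 24 h before staining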;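 for AC50: curves fitted both ways versus DMSO so AC50 may be loss or gain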
# Outline: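 Cytotoxicity readout: sulforhodamine B (0.1%) staining of total protein after 10% TCA fixation, measured at 560 nm in human umbilical vein endothelium at 24 h. DMSO set the baseline; fitting was bidirectional.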
# [9] = BSK_BE3C_SRB: Viability Assessment in the BioMAP Diversity Plus: BE3C Assay (AID 2283028); conditions: primary human bronchial epithelial cells;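 for AC50: fitted both ways so AC50 may mark signal gain or loss versus DMSO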
# Outline: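 Cytotoxicity read-out: SRB (0.1%) staining of TCA-fixed (10%) human lung bronchial epithelial cells, absorbance 560 nm, 24 h post-dosing. Curves fitted both directions relative to DMSO.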
# [10] = read-out: Thrombomodulin, THBD (gene 7056); experiment: BSK_3C_Thrombomodulin: BioMAP Diversity Plus: 3C Assay for Thrombomodulin Biomarker Activity (AID 2283029); conditions: primary human endothelial cells (HUVEC); actives raise or lower the signal
# Outline: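 ELISA measurement of thrombomodulin on HUVEC surface 24 h after chemical dosing; activity fitted in both directions relative to DMSO vehicle.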
# [11] = read-out: Urokinase-type plasminogen activator receptor (uPAR), PLAUR (gene 5329); experiment: BSK_4H_uPAR: BioMAP Diversity Plus: 4H Assay for Urokinase-type plasminogen activator receptor (uPAR) Biomarker Activity (AID 2283030); conditions: primary human endothelial cells (HUVEC); actives raise or lower the signal
# Outline: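 uPAR level read by ELISA on HUVEC cultures (BioMAP 4H) 24 h post-dosing, analyzed for gain or loss relative to DMSO. Parallel SRB staining assessed overt cytotoxicity.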
# [12] = read-out: Vascular endothelial growth factor receptor 2 (Homo sapiens) (UniProt P35968); experiment: BSK_4H_VEGFRII: BioMAP Diversity Plus: 4H Assay for Vascular endothelial growth factor receptor 2 (VEGFR2) Biomarker Activity (AID 2283031); conditions: primary human endothelial cells (HUVEC); actives raise or lower the signal;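 for AC50: cell-surface VEGFR2 protein level quantified by ELISA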
# Outline: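 Measured by ELISA after 24 h of compound treatment: VEGFR2 on primary human umbilical vein endothelial cells, fitted in both directions relative to DMSO. Parallel cultures received SRB staining (560 nm) for overt cytotoxicity.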
# [13] = read-out: Human Leukocyte Antigen - DR isotype (HLADR), HLA-DRA (gene 3122); experiment: BSK_BE3C_HLADR: BioMAP Diversity Plus: BE3C Assay for Human Leukocyte Antigen - DR isotype (HLADR) Biomarker Activity (AID 2283032); conditions: primary human bronchial epithelial cells; actives raise or lower the signal
# Outline: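 Cell-surface HLA-DR ELISA readout at 24 h after dosing in the BE3C primary human lung bronchial epithelial system; gain or loss of signal against DMSO, with parallel sulforhodamine B staining of total protein for overt cytotoxicity.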
# [14] = read-out: Vascular cell adhesion molecule 1 (VCAM1), VCAM1 (gene 7412); experiment: BSK_4H_VCAM1: BioMAP Diversity Plus: 4H Assay for Vascular cell adhesion molecule 1 (VCAM1) Biomarker Activity (AID 2283033); conditions: primary human endothelial cells (HUVEC); actives raise or lower the signal;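 for outcome: cell-surface VCAM-1 protein measured by ELISA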
# Outline: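 VCAM-1 ELISA read 24 h after chemical dosing of HUVEC in the BioMAP 4H system, with gain or loss of signal fitted relative to DMSO. Parallel SRB staining (560 nm) checked overt cytotoxicity.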
# [15] = read-out: Interferon-gamma inducible Protein 10 (IP10), CXCL10 (gene 3627); experiment: BSK_BE3C_IP10: BioMAP Diversity Plus: BE3C Assay for Interferon-gamma inducible Protein 10 (IP10) Biomarker Activity (AID 2283034); conditions: primary human bronchial epithelial cells; actives raise or lower the signal
# Outline: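 IP-10 quantified by ELISA in human primary bronchial epithelial cell cultures at 24 hours post-dosing. Gain or loss of signal fitted relative to DMSO; parallel SRB staining assessed overt cytotoxicity.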
# [16] = read-out: Monokine induced gamma interferon (MIG), CXCL9 (gene 4283); experiment: BSK_BE3C_MIG: BioMAP Diversity Plus: BE3C Assay for Monokine induced gamma interferon (MIG) Biomarker Activity (AID 2283035); conditions: primary human bronchial epithelial cells; actives raise or lower the signal;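 for outcome: MIG protein measured by ELISA in BE3C cultures after 24 h of dosing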
# Outline: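 hu bronchial epithelial 1° cells, 24 h cpd; MIG by ELISA; bidirectional fit, DMSO = baseline.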
# [17] = read-out: Transforming growth factor beta 1 (TGFb1), TGFB1 (gene 7040); experiment: BSK_BE3C_TGFb1: BioMAP Diversity Plus: BE3C Assay for Transforming growth factor beta 1 (TGFb1) Biomarker Activity (AID 2283036;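 for outcome: TGF-b1 protein level measured by ELISA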); conditions: primary human bronchial epithelial cells; actives raise or lower the signal
# Outline: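 ELISA readout of TGF-b1 from human lung bronchial epithelial primary cells, taken 24 h post-treatment. Gain or loss of signal fitted relative to DMSO baseline, with parallel SRB staining for overt cytotoxicity.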
# [18] = read-out: Plasminogen activator inhibitor-1 (PAI1), SERPINE1 (gene 5054); experiment: BSK_BE3C_PAI1: BioMAP Diversity Plus: BE3C Assay for Plasminogen activator inhibitor-1 (PAI1) Biomarker Activity (AID 2283037); conditions: primary human bronchial epithelial cells; actives raise or lower the signal
# Outline: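 PAI-1 was measured by ELISA in human primary bronchial epithelial cultures 24 h after chemical dosing, with cytotoxicity checked by SRB total-protein staining in parallel cultures. Activity was fitted in both directions relative to DMSO.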
# [19] = read-out: urokinase plasminogen activator (uPA), PLAU (gene 5328); experiment: BSK_BE3C_uPA: BioMAP Diversity Plus: BE3C Assay for urokinase plasminogen activator (uPA) Biomarker Activity (AID 2283038); conditions: primary human bronchial epithelial cells; actives raise or lower the signal;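 for outcome: uPA protein level quantified by ELISA in cell cultures; uPA read one day after compound addition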
# Outline: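 ELISA for uPA on human primary bronchial epithelial cultures 24 h post-treatment, gain or loss against DMSO. Parallel SRB staining (0.1% after 10% TCA fixation, 560 nm) assessed overt cytotoxicity.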
# [20] = read-out: Urokinase-type plasminogen activator receptor (uPAR), PLAUR (gene 5329); experiment: BSK_BE3C_uPAR: BioMAP Diversity Plus: BE3C Assay for Urokinase-type plasminogen activator receptor (uPAR) Biomarker Activity (AID 2283039); conditions: primary human bronchial epithelial cells; actives raise or lower the signal;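 for outcome: cells exposed to compound for one day before measurement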
# Outline: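 uPAR levels were measured by ELISA after 24 h compound treatment of primary human bronchial epithelial cells, fitted in both directions relative to DMSO. Parallel SRB staining served as the cytotoxicity read-out.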
# Sequence of human Vitamin D Receptor (VDR), VDR (gene 7421) (P11473 whole entry, looked up, the tested form may be a part): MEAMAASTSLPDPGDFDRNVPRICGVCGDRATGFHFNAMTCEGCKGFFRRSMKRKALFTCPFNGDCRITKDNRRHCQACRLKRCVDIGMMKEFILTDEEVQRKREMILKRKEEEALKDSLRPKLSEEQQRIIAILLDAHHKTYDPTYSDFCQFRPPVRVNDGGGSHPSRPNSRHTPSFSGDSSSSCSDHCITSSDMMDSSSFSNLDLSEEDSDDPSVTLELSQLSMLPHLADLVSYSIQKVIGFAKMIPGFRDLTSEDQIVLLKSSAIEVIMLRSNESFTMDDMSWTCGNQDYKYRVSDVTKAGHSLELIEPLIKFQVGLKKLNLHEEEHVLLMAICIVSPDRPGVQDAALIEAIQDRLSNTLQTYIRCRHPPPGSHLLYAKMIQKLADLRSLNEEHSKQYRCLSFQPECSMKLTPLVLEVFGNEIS
smiles,measurement,setting,value
CC1(C)C(C=C(Cl)Cl)C1C(=O)OC(C#N)c1ccc(F)c(Oc2ccccc2)c1 (stereo not given),outcome,[1],inactive
same,outcome,[2],inactive
same,outcome,[3],inactive
same,AC50,[4],8.15 µM (active)
same,outcome,[5],inactive
same,AC50,[6],9.8 µM (active)
same,outcome,[7],inactive
same,outcome,[8],inactive
same,outcome,[9],inactive
same,outcome,[10],inactive
same,outcome,[11],inactive
same,outcome,[12],inactive
same,outcome,[13],inactive
same,outcome,[14],inactive
same,outcome,[15],inactive
same,outcome,[16],inactive
same,outcome,[17],inactive
same,outcome,[18],inactive
same,outcome,[19],inactive
same,outcome,[20],inactive
CCOCN(C(=O)CCl)c1c(C)cccc1CC,outcome,[1],inactive
same,outcome,[2],inactive
same,outcome,[3],inactive
same,AC50,[4],18.2 µM (active)
same,outcome,[5],inactive
same,AC50,[6],39 µM (active)
same,AC50,[7],11.4 µM (active)
same,outcome,[8],inactive
same,AC50,[9],20 µM (active)
same,outcome,[10],inactive
same,outcome,[11],inactive
same,outcome,[12],inactive
same,AC50,[13],15.3 µM (active)
same,AC50,[14],19.2 µM (active)
same,AC50,[15],16.5 µM (active)
same,outcome,[16],inactive
same,outcome,[17],inactive
same,outcome,[18],inactive
same,outcome,[19],inactive
same,outcome,[20],inactive
CCC(C)(C)C(=O)OC1=C(c2ccc(Cl)cc2Cl)C(=O)OC12CCCCC2,AC50,[1],30.9 µM (active)
same,AC50,[2],35.2 µM (active)
same,outcome,[3],inactive
same,AC50,[4],26.1 µM (active)
same,AC50,[5],36.6 µM (active)
same,AC50,[6],29.4 µM (active)
same,AC50,[7],36.5 µM (active)
same,AC50,[8],34.3 µM (active)
same,AC50,[9],31.3 µM (active)
same,outcome,[10],inactive
same,AC50,[11],32 µM (active)
same,outcome,[12],inactive
same,AC50,[13],23.5 µM (active)
same,AC50,[14],36.6 µM (active)
same,AC50,[15],31.3 µM (active)
same,AC50,[16],34.2 µM (active)
same,AC50,[17],35.7 µM (active)
same,AC50,[18],20 µM (active)
same,AC50,[19],31.1 µM (active)
same,AC50,[20],36.4 µM (active)
CNC(=O)CSP(=S)(OC)OC,outcome,[1],inactive
same,outcome,[2],inactive
same,outcome,[3],inactive
same,outcome,[4],inactive
same,outcome,[5],inactive
same,outcome,[6],inactive
same,outcome,[7],inactive
same,outcome,[8],inactive
same,outcome,[9],inactive
same,outcome,[10],inactive
same,outcome,[11],inactive
same,outcome,[12],inactive
same,outcome,[13],inactive
same,outcome,[14],inactive
same,outcome,[15],inactive
same,outcome,[16],inactive
same,outcome,[17],inactive
same,outcome,[18],inactive
same,outcome,[19],inactive
same,outcome,[20],inactive
O=S1OCC2C(CO1)C1(Cl)C(Cl)=C(Cl)C2(Cl)C1(Cl)Cl (stereo not given),AC50,[1],32.7 µM (active)
same,AC50,[2],36 µM (active)
same,outcome,[3],inactive
same,AC50,[4],20 µM (active)
same,AC50,[5],36.6 µM (active)
same,AC50,[6],16.3 µM (active)
same,AC50,[7],27.3 µM (active)
same,AC50,[8],27.7 µM (active)
same,AC50,[9],20.9 µM (active)
same,outcome,[10],inactive
same,AC50,[11],30.5 µM (active)
same,AC50,[12],34.8 µM (active)
same,AC50,[13],26.6 µM (active)
same,AC50,[14],36.5 µM (active)
same,AC50,[15],17.8 µM (active)
same,AC50,[16],34.4 µM (active)
same,AC50,[17],39.1 µM (active)
same,AC50,[18],28.8 µM (active)
same,AC50,[19],30.3 µM (active)
same,AC50,[20],30.7 µM (active)
